M4 PAM: human M4 muscarinic receptor positive allosteric modulators, primary screen, CHO-K1 cells, Fluo-8 calcium fluorescence | activation, % at 3 µM | CHO-K1 hM4/Gqi5, ACh EC20; 0% = ACh EC20, 100% = maximal ACh | Muscarinic acetylcholine receptor M4 (Homo sapiens), P08173 | 360,000 compounds, 0.4% hits;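 active = activation above its plate's cutoff, the mean activation of sample wells plus 3 SD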
Target sequence (P08173 whole entry, looked up): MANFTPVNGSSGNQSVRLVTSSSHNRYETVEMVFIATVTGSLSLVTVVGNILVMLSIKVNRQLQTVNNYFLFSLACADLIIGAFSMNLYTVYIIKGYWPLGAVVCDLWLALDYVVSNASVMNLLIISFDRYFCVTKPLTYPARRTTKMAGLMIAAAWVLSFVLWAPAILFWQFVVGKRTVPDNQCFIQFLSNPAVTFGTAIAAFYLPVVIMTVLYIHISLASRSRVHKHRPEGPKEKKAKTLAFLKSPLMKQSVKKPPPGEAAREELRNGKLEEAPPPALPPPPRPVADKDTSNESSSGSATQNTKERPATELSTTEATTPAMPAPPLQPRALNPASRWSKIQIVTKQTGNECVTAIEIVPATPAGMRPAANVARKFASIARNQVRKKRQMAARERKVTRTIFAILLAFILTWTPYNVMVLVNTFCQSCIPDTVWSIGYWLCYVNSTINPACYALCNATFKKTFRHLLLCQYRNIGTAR
M1 antag: human M1 muscarinic receptor antagonists, primary screen, CHO-K1 cells, Fluo-8 calcium fluorescence, 1536-well; AID 588852, 2011; CHO-K1 hM1, ACh EC80 antagonist; Muscarinic acetylcholine receptor M1 (Homo sapiens), P11229; 360,000 compounds, 1.3% hits; inhibition, % at 3 µM;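 active = percent inhibition above its own plate's cutoff, namely the mean of that plate's compound wells plus 3 SD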;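 also: peak over basal fluorescence ratio during 140 s after agonist addition; 0% = ACh EC80 plus DMSO and 100% = DMSO alone without agonist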
CHRM1 agonist: human M1 muscarinic receptor agonists, primary screen, Fluo-8 calcium fluorescence, CHO-K1 cells, HTS; Muscarinic acetylcholine receptor M1 (Homo sapiens), P11229; CHO-K1 hM1, agonist mode; 0% DMSO, 100% acetylcholine EC100; activation, % at 3 µM; 360,000 compounds, 0.33% hits; AID 588814, 2011;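 active = activation above the run's mean compound activation plus 3 SD, cut at about 16% in these data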;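 also: peak over basal fluorescence ratio within a 140 s kinetic read after compound addition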
CHRM4 agonist: human M4 muscarinic receptor agonists, primary screen, CHO-K1 cells, Fluo-8 calcium fluorescence. Muscarinic acetylcholine receptor M4 (Homo sapiens), P08173. CHO-K1 hM4/Gqi5; vehicle 0%, full acetylcholine response 100%. activation, % at 3 µM. 360,000 compounds, 0.14% hits. AID 624127, 2012;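 active = activation above the run mean over all test wells plus 3 SD, cut at about 32% in these data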;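 also: peak over basal fluorescence ratio per well then scaled between controls; 0% = DMSO wells and 100% = acetylcholine at EC100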
M4 antag: human M4 muscarinic receptor antagonists, primary screen, CHO cells, Fluo-8 calcium fluorescence; Muscarinic acetylcholine receptor M4 (Homo sapiens), P08173; CHO-hM4 cells, ACh EC80; inhibition, % at 3 µM; 360,000 compounds, 0.73% hits;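 active = inhibition above its plate's cutoff, the mean inhibition of sample wells plus 3 SD, cut at about 27% in these data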;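 also: 0% = acetylcholine EC80 with DMSO and 100% = DMSO without agonist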
CHRM1 PAM: human M1 muscarinic receptor positive allosteric modulators, primary screen, CHO-K1 cells, Fluo-8 calcium fluorescence, 1536-well. CHO-K1 hM1, ACh EC20; 0% = ACh EC20, 100% = maximal ACh. activation, % at 3 µM. 360,000 compounds, 0.088% hits; in the data active = activation above about 19%, passing the limit was not always enough
* = called active by the depositor. This is a sample that favours compounds with a hit; in the whole collection about 2.2% have one here.

SMILES	M4 PAM	M1 antag	CHRM1 agonist	CHRM4 agonist	M4 antag	CHRM1 PAM
COc1ccccc1C(CNC(=O)C1COc2ccccc2O1)N1CCCC1 (configuration not stated)	-10	77*	-6	2	0	-24
O=C1CCN2C=Nc3cccc4ccc1c2c34	0	-13	25*	14	1	-3
O=C(c1cccc(C(F)(F)F)c1)N1CCN(S(=O)(=O)c2ccc(Cl)s2)CC1	-2	-7	1	5	6	3
Cc1c(C(=O)NCCC2=CCCCC2)oc2ccc(S(=O)(=O)N3CCOCC3)cc12	-14	42*	3	16	14	-14
Cc1nc2c(-c3ccc(F)cc3)c(C)nn2c(C)c1CCC(=O)Nc1ccccc1	16	7	-2	2	14	3
Cc1ncc([N+](=O)[O-])n1CCOC(=O)Nc1ccc([N+](=O)[O-])cc1	3	-7	-4	2	-8	3
CCc1ccc(Cn2nnc(C(=O)Nc3ccc(OC)cc3OC)c2N)cc1	-4	-8	25*	8	3	9
Oc1c(C(c2ccccc2)N2CCc3ccccc3C2)sc2ncnn12 (configuration not stated)	-2	-12	-5	3	7	6
O=C(Nc1c2c(nn1-c1ccc(F)cc1)CS(=O)C2)c1ccc(Br)o1 (configuration not stated)	-3	-8	-2	0	4	9
OCC1(CCCc2ccccc2)CCN(Cc2cnc(N3CCOCC3)s2)CC1	-6	6	19*	5	-4	-5
O=C(c1ccc(OC2CCN(C/C=C/c3ccccc3)CC2)cc1)N1CCCC1	-10	29	-5	2	11	-15
CCN(c1cc(C)cc(C)c1)S(=O)(=O)c1nnc(NC(=O)C(C)C)s1	-1	5	-5	0	-5	-2
COc1ccc(-c2c(-c3cc(OC)cc(OC)c3)n(C)c3ccc(-c4cnc(N)nc4)cc23)cc1	4	-6	-2	1	12	8
O=C(CN1C(=O)NC2(CCSC2)C1=O)NCc1ccccc1 (configuration not stated)	18*	-14	-3	3	-9	11
CC(=O)c1cccc(OCc2cc(C(=O)N3CCC(N4CCCCC4)CC3)no2)c1	-7	48*	-5	0	13	-22
CCCCn1c(N)c(N(CCC(C)C)C(=O)c2cc(S(=O)(=O)N3CCOCC3)ccc2F)c(=O)[nH]c1=O	13	-31	2	0	-20	21*
Cc1noc(C)c1NC(=O)N(C)C[C@H]1OCCCC[C@@H](C)Oc2ccc(NC(=O)c3ccccc3)cc2C(=O)N([C@H](C)CO)C[C@@H]1C	9	6	17*	0	-17	-14
COc1cc(C(=O)Nc2ccc3c(c2)N(C(=O)CCN(C)C)c2ccccc2CC3)cc(OC)c1OC	-21	27*	-14	1	30*	-33
CCC1CCCCN1S(=O)(=O)c1ccc(S(=O)(=O)N(Cc2cccs2)C2CC2)cc1 (configuration not stated)	-18	63*	-10	5	45*	-36
Cc1ccccc1OCCCCc1c(C)n[nH]c1C	-10	29*	-2	6	18	-13
CC1CCCN(C(=S)Nc2ccc(S(=O)(=O)N3CCCCC3)cc2)C1 (configuration not stated)	2	-10	-1	4	6	5
O=C1c2cccc3c([N+](=O)[O-])ccc(c23)C(=O)N1c1ccc(Cl)cn1	-13	23	-10	4	32*	-17
O=C(c1cc(COc2cccc3cnccc23)on1)N1CCCC(CCCO)C1 (configuration not stated)	-17	48*	4	29	18	-15
C/C(=N\O)c1ccc(N2C(=O)C3CC=C(Cl)CC3C2=O)cc1 (configuration not stated)	12	2	-4	2	11	0
CN(CC1CCCN(CCc2ccc(Cl)cc2)C1)C(=O)c1ccco1 (configuration not stated)	-8	35*	-6	1	-3	-16
SMILES	M4 PAM	M1 antag	CHRM1 agonist	CHRM4 agonist	M4 antag	CHRM1 PAM
O=S(=O)(CC(O)(c1ccccc1)c1ccccc1)CC(O)(c1ccccc1)c1ccccc1	10	-15	-4	2	-8	6
Cc1cccc(C=Nc2ccc3c4c(cccc24)CC3)c1O	-12	12	3	23	26	-3
O=C(CSc1ccc2nnc(-c3ccc(Cl)cc3)n2n1)N1CCCc2ccccc21	-11	-4	-5	3	-2	-2
CCC(C)N(CCNC(=O)CC1Oc2ccccc2NC1=O)C1CCCCC1 (configuration not stated)	-14	90*	-13	0	45*	-33
Cc1ccc(C)c(S(=O)(=O)N2CCN(C(=O)c3ccc4ccccc4n3)CC2)c1	-7	5	-3	19	5	-5
CN(C)CCCN=C(NO)c1ccc(Cl)cc1Cl	-19	8	50*	1	-4	-6
COC(=O)c1ccc(COc2ccc(/C=N/N3CCN(C)CC3)cc2)cc1	-16	31	-10	19	6	-31
CCC1CCCCN1CCCNC(=O)CC1Oc2ccccc2NC1=O (configuration not stated)	-9	17	-13	1	3	-9
COc1ccc(CCNC(=O)c2ccc(N3CCCC3=O)cc2)cc1OC	0	0	-3	1	-6	-1
O=C(CSCC(=O)N1CCCCC1)Nc1nc(-c2ccc(Cl)s2)cs1	-11	31*	0	20	-9	-8
CCN1CCN(C(=O)/C=C/c2ccc(F)cc2)CC1	-1	-12	-6	1	3	4
